These results are taken from paper PMC6602471.

Over roughly 1,300 sequences, “log fluorescence intensity” has its median near 8.3; the highest 2% begin near 12. The list comes from a sample in which the highest values are over-represented; it also holds similar and randomly drawn sequences.

For the assay, the target named is T1, ETS1 (Homo sapiens, UniProt P14921 1-441).
T1 sequence: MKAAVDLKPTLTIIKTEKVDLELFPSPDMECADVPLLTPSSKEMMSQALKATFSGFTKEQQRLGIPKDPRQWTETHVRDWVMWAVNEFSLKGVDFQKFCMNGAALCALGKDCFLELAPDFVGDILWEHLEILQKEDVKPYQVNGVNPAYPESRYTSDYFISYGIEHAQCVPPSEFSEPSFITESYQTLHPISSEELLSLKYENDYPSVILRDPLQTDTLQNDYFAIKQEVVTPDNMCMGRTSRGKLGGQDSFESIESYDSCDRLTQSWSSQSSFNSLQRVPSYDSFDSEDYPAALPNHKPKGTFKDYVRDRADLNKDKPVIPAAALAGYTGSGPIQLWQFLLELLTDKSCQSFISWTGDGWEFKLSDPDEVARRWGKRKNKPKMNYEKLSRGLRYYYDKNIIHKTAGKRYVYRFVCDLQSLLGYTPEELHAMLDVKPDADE
The assay is described as follows: custom PBM; custom protein-binding microarray; buffer, salt, pH and temperature not stated; high values mean tight binding. Conditions: dsDNA, one strand shown.
Regarding “TGTCGGGTAAGGGAATGTAGATGACGTGAATGAAAAGTCTTGATTCGCTTGACGCTGCTG”, the binding signal was 8.36 log fluorescence intensity.
In the case of “TAAAGGGAAGACGGTTGTGGTAGTTCCGGGTAATAAGTCTTGATTCGCTTGACGCTGCTG”, the binding signal was 8.57 log fluorescence intensity.
Take “TAAAGGGAAGACGGTTGTGGTAGTTCCGGGTAGTAAGTCTTGATTCGCTTGACGCTGCTG”: the binding signal is 8.59 log fluorescence intensity.
Consider “CGGAAGCGTCGTAAACGTCGGATATCCGGTTCTTCTGTCTTGATTCGCTTGACGCTGCTG”, for which the binding signal is 11.8 log fluorescence intensity.
Consider “TAAAGGTAAGACGGTTGTGGTAGTTCCGGGTATTAAGTCTTGATTCGCTTGACGCTGCTG”, for which the binding signal was 8.54 log fluorescence intensity.
Under “GATTAATTTCTGCCCTTATTCGCACGTGCCGTAACAGTCTTGATTCGCTTGACGCTGCTG” stands 8.34 log fluorescence intensity.
With “CGGAAGTGTCGTAAACGTCCGATATCCGGTTCTTCTGTCTTGATTCGCTTGACGCTGCTG” the figure was 12.2 log fluorescence intensity; with “CACTGACTTATATATGCGAATGCACATGAATAGACCGTCTTGATTCGCTTGACGCTGCTG”, 8.35 log fluorescence intensity.
Under “CGGAAGTGTCGTAAACGTCGGATATCAGGTTCTTCTGTCTTGATTCGCTTGACGCTGCTG” stands 8.51 log fluorescence intensity.
Regarding “CGGAAGTGTCGTAAACGTCGGATATCTGGTTCTTCTGTCTTGATTCGCTTGACGCTGCTG”, the binding signal is 8.37 log fluorescence intensity.
On to “TCCGGCTACCAGCTCCACTCACTTCAGGCCTTGTAGGTCTTGATTCGCTTGACGCTGCTG”, for which the binding signal was 8.4 log fluorescence intensity.
Under “GATTAATCTCTGCCCTTATTCGCACGTGCCATAACAGTCTTGATTCGCTTGACGCTGCTG” stands 8.31 log fluorescence intensity; under “CGGAAGTGTCGTAAACGTCGGATATCCGGTTTTTCTGTCTTGATTCGCTTGACGCTGCTG”, 11.9 log fluorescence intensity; under “CGAAAAAGGCCCAGGGTAACACCGGAAGTGGGCTTAGTCTTGATTCGCTTGACGCTGCTG”, 12 log fluorescence intensity.
Under “CAGAAGTGTCGTAAACGTCGGATATCCGGTTCTTCTGTCTTGATTCGCTTGACGCTGCTG” stands 12.1 log fluorescence intensity; under “GGAAAACGGCCCAGGGTAACACCGGAAGTGGGCTTAGTCTTGATTCGCTTGACGCTGCTG”, 12 log fluorescence intensity.
In the case of “GGAAAAAGGCCCAGGGTGACACCGGAAGTGGGCTTAGTCTTGATTCGCTTGACGCTGCTG”, the binding signal is 11.8 log fluorescence intensity.
In the case of “CGGAAGTGTCGTAAACGTCGGATATCCGGTTCGTCTGTCTTGATTCGCTTGACGCTGCTG”, the binding signal was 11.9 log fluorescence intensity.
Consider “GGAAAAAGGCCCAGGGTAACACCGGAAGTGGGGTTAGTCTTGATTCGCTTGACGCTGCTG”, for which the binding signal was 12 log fluorescence intensity.
“CGGAAGTGTCGTAAACGTCGGATATCGGGTTCTTCTGTCTTGATTCGCTTGACGCTGCTG”: the binding signal was 8.65 log fluorescence intensity.
In the case of “CAGCAAAGGACTTCTTCCCTGAAGCAATTGATAACCGTCTTGATTCGCTTGACGCTGCTG”, the binding signal is 8.31 log fluorescence intensity.
In the case of “CGGAAGTGTCGTAAATGTCGGATATCCGGTTCTTCTGTCTTGATTCGCTTGACGCTGCTG”, the binding signal is 11.9 log fluorescence intensity.
Consider “GGAAAAAGGCCCAGGGTAACACCGGAAGTGCGCTTAGTCTTGATTCGCTTGACGCTGCTG”, for which the binding signal was 11.7 log fluorescence intensity.
On to “GCTGCTGCGGTGCATACCCCAGCGGATGTGACCCCGGTCTTGATTCGCTTGACGCTGCTG”, for which the binding signal is 8.5 log fluorescence intensity.
Turning to “GGAAAAAGGCCCAGGGTAACACCGGAAGTGGGCCTAGTCTTGATTCGCTTGACGCTGCTG”, the binding signal is 12.1 log fluorescence intensity.
Under “GGAAAAAGGCCGAGGGTAACACCGGAAGTGGGCTTAGTCTTGATTCGCTTGACGCTGCTG” stands 12 log fluorescence intensity; under “GGAAAAAGGCTCAGGGTAACACCGGAAGTGGGCTTAGTCTTGATTCGCTTGACGCTGCTG”, 11.8 log fluorescence intensity.
Take “GGAAAAAGGGCCAGGGTAACACCGGAAGTGGGCTTAGTCTTGATTCGCTTGACGCTGCTG”: the binding signal is 12 log fluorescence intensity.
With “CGGAAGTGTCGTAAACTTCGGATATCCGGTTCTTCTGTCTTGATTCGCTTGACGCTGCTG” the figure was 11.9 log fluorescence intensity.
Under “CGGAAGTGTCGTAAACGTCGGATATCCGGTTCTCCTGTCTTGATTCGCTTGACGCTGCTG” stands 11.8 log fluorescence intensity; under “TAAAGGGAAGACGGTTCTGGTAGTTCCGGGTATTAAGTCTTGATTCGCTTGACGCTGCTG”, 8.63 log fluorescence intensity.
With “GGAAAAAGGCCCAGGGTAACACCGGAAGTGGGCTTGGTCTTGATTCGCTTGACGCTGCTG”, the binding signal was 11.8 log fluorescence intensity.
With “GGAAAAAGGCCCAGGGTAACACCGGAAGTGGGCTCAGTCTTGATTCGCTTGACGCTGCTG” the figure was 12 log fluorescence intensity; with “TCCGGCTACCAGCTCCACCCACTTCAGGCCTTATAGGTCTTGATTCGCTTGACGCTGCTG”, 8.46 log fluorescence intensity.
As to “CGGAAGTGTCGTAAACGTCGGATATCCGGTTCTGCTGTCTTGATTCGCTTGACGCTGCTG”, the binding signal is 11.8 log fluorescence intensity.
With “GGAAAAAGGCCCAGGGCAACACCGGAAGTGGGCTTAGTCTTGATTCGCTTGACGCTGCTG” the figure was 12.2 log fluorescence intensity.
Regarding “GGAAAAAGGCCCTGGGTAACACCGGAAGTGGGCTTAGTCTTGATTCGCTTGACGCTGCTG”, the binding signal is 12 log fluorescence intensity.
Regarding “GGAACAAGGCCCAGGGTAACACCGGAAGTGGGCTTAGTCTTGATTCGCTTGACGCTGCTG”, the binding signal is 11.9 log fluorescence intensity.
With “CGGAAGTGTCGTAAACGTCGGATATCCGGTTCTTCTGTCTTGATTCGCTTGACGCTGCTG” the figure was 11.9 log fluorescence intensity.
Consider “TAAAGGGAAGACCGTTGTGGTAGTTCCGGGTATTAAGTCTTGATTCGCTTGACGCTGCTG”, for which the binding signal was 8.5 log fluorescence intensity.
Under “GATTAATTTCTGCCCTTATTCGTACGTGCCATAACAGTCTTGATTCGCTTGACGCTGCTG” stands 8.36 log fluorescence intensity; under “GGAAAAAGGCCCAGGGTAAGACCGGAAGTGGGCTTAGTCTTGATTCGCTTGACGCTGCTG”, 12 log fluorescence intensity; under “GCTGCTGCGGTACATACCCCACCGGATGTGACCCCGGTCTTGATTCGCTTGACGCTGCTG”, 10.5 log fluorescence intensity.
As to “GCTGCTGCGGTGCATACCCCACCGGATGTGTCCCCGGTCTTGATTCGCTTGACGCTGCTG”, the binding signal is 9.62 log fluorescence intensity.
With “GTGTATAGGGTCCCATCCAACACACGTGTTAAAATGGTCTTGATTCGCTTGACGCTGCTG” the figure was 8.3 log fluorescence intensity; with “GCTGCTGCGGTGCACACCCCACCGGATGTGACCCCGGTCTTGATTCGCTTGACGCTGCTG”, 10.3 log fluorescence intensity.
Take “CGGCAGTGTCGTAAACGTCGGATATCCGGTTCTTCTGTCTTGATTCGCTTGACGCTGCTG”: the binding signal was 11.7 log fluorescence intensity.
Take “GGAAAAAGGCCCACGGTAACACCGGAAGTGGGCTTAGTCTTGATTCGCTTGACGCTGCTG”: the binding signal is 12.2 log fluorescence intensity.
Under “GCTGCTGTGGTGCATACCCCACCGGATGTGACCCCGGTCTTGATTCGCTTGACGCTGCTG” stands 10.3 log fluorescence intensity; under “GGAAAAAGGCCCAGGTTAACACCGGAAGTGGGCTTAGTCTTGATTCGCTTGACGCTGCTG”, 12 log fluorescence intensity; under “CAGCATCGGACTTCTTCCCTGAAGCAATTGATAACCGTCTTGATTCGCTTGACGCTGCTG”, 8.4 log fluorescence intensity.
For the sequence “GGAAAAAGGCCCAGGGTAACACCGTAAGTGGGCTTAGTCTTGATTCGCTTGACGCTGCTG”, the binding signal is 8.34 log fluorescence intensity.
For “CGGAAGTGTCGTAGACGTCGGATATCCGGTTCTTCTGTCTTGATTCGCTTGACGCTGCTG”, the binding signal was 11.7 log fluorescence intensity.
Regarding “GGAAAAGGGCCCAGGGTAACACCGGAAGTGGGCTTAGTCTTGATTCGCTTGACGCTGCTG”, the binding signal was 11.8 log fluorescence intensity.
